Data on 5 molecules can be found in PubChem BioAssay.

Results filed as inconclusive are left out. Active and inactive are the calls of the source.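 The calls were made as follows, unless noted: active = inhibition above the screen-wide mean plus 3 SD, about 51%; inactive = the rest.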

Assay [1] can be described thus: rapamycin-like changes in RPL19A-GFP expression – cell-based, S. cerevisiae, multiplex flow cytometry, primary screen (AID 1862; in the data active = percent of DMSO control GFP below about 86%;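 also: lower values mimic rapamycin by blocking the RPL19A rise seen in DMSO cells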). Conditions: S. cerevisiae RPL19A-GFP strain, flow cytometry fluorescence, 3 h; at 10 µM; stronger effect = lower value. A general note: A flow cytometer gives signals particle by particle.
Assay [2] can be described thus: TOR pathway GLN3 branch reporter MEP2-GFP changes – S. cerevisiae, multiplex flow cytometry, primary screen (AID 1867;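 active = GFP response, as percent of the DMSO control, above the screen-wide mean plus 3 SD, about 139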;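 also: median GFP channel fluorescence of barcode-gated MEP2-GFP cells measured by flow cytometry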). To be noted: S. cerevisiae MEP2-GFP strain, 3 h, at 10 µM, stronger effect = higher value, 100% means same as DMSO wells.
The nature of assay [3]: TOR pathway RTG branch CIT2 reporter changes – S. cerevisiae, GFP fusion, multiplex flow cytometry, primary screen (AID 1870;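 active = percent response above a set limit, the screen-wide mean plus 3 SD, cut at about 130% in these data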;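 also: barcoded CIT2-GFP strain pooled with four other GFP strains with rapamycin as positive control; median GFP fluorescence per well over plate mean of DMSO wells so 100% = DMSO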). To be noted: S. cerevisiae CIT2-GFP expression, 3 h, at 10 µM, stronger effect = higher value.
The nature of assay [4]: TOR pathway LAP4-GFP level changes – S. cerevisiae, multiplex flow cytometry, primary screen (AID 1873;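 active = GFP signal, as percent of the solvent control, above the screen mean plus 3 SD, about 149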). To be noted: S. cerevisiae LAP4-GFP expression, 3 h, at 10 µM, stronger effect = higher value.
Assay [5] can be described thus: yeast AGP1-GFP level changes, GLN3 branch – cell-based, multiplex flow cytometry, S. cerevisiae, primary screen (AID 1887;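 active = GFP signal above the screen-wide mean plus 3 SD, that is over about 124.5% of the solvent control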;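 also: AGP1-GFP fusion strain of S. cerevisiae within a five-strain barcoded multiplex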). Conditions: 3 h, at 10 µM, stronger effect = higher value.
Assay [6] can be described thus: reduced mouse 2C T cell binding to pMHC/ICAM-1 vesicles – MLPCN validation set, flow cytometry, LFA-1/ICAM-1 modulator project, pilot screen (AID 2523;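 active = response below a set limit, under 55% cells CD8-positive and vesicle-bound, and CD8 cells' 90th-percentile brightness under 279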;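 as to vesicle binding response: mean PE anti-B7-1 fluorescence of CD8+ cells relative to row control; 100% = QL9-loaded vesicles with DMSO vehicle in the same plate row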). Conditions: 2C mouse CD8+ T cells, at 7 µM, stronger effect = lower value; double positive events: measured here: CD8+/vesicle+ event percentage.
Assay [7] has as its target Integrin beta-1 (Homo sapiens) + Integrin alpha-4 (Homo sapiens) (UniProt P13612+P05556). In words: alpha4beta1 integrin LIBS antibody binding reduction – U937 cells, HUTS-21 mAb, flow cytometry, validation set, VLA-4 allosteric modulator project, pilot screen (AID 2674;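 active = inhibition above 50%, about 3 SD of the validation set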;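 also: antibody binding induced by the VLA-4 ligand LDV present at three times its Kd; 0% = LDV ligand with antibody and no compound and 100% = antibody without LDV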). To be noted: HUTS-21 LIBS mAb binding, at 6.7 µM, stronger effect = higher value, binding induced by LDV ligand.

Assay [8] in a line: calorie-restriction mimetic ROS inhibitors, yeast – validation compound set, pilot screen (AID 2706;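 active = superoxide response below 65% of plate, a cut near 3 SD across the whole screen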;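 also: yeast exposed to compound for one week at 30 degrees C before staining; 100% = mean of all compound wells on the same plate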). Conditions: S. cerevisiae aging, superoxide DHE fluorescence; at 10 µM; stronger effect = lower value.
The target in assay [9] is Beta-adrenergic receptor kinase 1 (Homo sapiens) (UniProt P25098). In words: GRK2 binders displacing RNA aptamer, biochemical, validation, human GRK2, bead flow cytometry (AID 488806;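 active = aptamer binding inhibition above 30%, about 3 SD of noise from non-fluorescent compounds; inactive = inhibition at or below 30%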). To be noted: bead-bound GRK2, FAM-aptamer displacement, at 10 µM, stronger effect = higher value.
Sequence of Beta-adrenergic receptor kinase 1 (Homo sapiens) (P25098 whole entry, looked up): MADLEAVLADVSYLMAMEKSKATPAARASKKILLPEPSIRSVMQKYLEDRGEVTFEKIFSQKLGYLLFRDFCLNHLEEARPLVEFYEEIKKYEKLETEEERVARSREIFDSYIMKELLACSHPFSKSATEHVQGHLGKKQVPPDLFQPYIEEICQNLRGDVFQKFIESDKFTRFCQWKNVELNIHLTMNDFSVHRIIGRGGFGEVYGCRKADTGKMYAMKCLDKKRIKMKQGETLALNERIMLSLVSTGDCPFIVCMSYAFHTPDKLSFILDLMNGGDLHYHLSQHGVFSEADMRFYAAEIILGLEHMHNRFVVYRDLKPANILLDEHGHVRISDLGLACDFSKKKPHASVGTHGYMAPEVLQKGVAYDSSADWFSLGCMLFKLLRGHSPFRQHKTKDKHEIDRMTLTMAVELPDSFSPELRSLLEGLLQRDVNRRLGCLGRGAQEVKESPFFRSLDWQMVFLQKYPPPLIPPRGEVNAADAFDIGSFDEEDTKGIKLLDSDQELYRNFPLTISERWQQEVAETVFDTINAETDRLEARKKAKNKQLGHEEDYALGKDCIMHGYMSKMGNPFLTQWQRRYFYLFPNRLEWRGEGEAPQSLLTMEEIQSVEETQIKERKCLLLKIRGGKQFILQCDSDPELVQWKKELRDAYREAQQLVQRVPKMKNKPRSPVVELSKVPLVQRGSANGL
Assay [10] has as its target Beta-2 adrenergic receptor (Homo sapiens) (UniProt P07550). The assay can be described thus: agonist-induced loss of surface beta2AR – cell-based, FAP fluorogen, flow cytometry, validation set, pilot screen (AID 504459;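 active = percent response above 42, roughly 3 SD of non-fluorescent test compounds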;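 also: agonist-driven loss of surface beta2AR via internalization measured by FAP dye flow cytometry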). Conditions: Am2.2-beta2AR cells, at 10 µM, stronger effect = higher value.
Assay [11] has as its target AP-2 complex subunit beta (Homo sapiens) (UniProt P63010). The assay can be described thus: beta-arrestin/AP2 interaction blockers – biochemical, validation set, GST-AP2 beads, flow cytometry, pilot screen (AID 504541;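 active = inhibition above 54%, about 3 SD of non-fluorescent compounds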;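 also: AP2 carries R879A mutation and is captured from E. coli lysate; bead-bound FITC arrestin peptide fluorescence measuring arrestin peptide binding to AP2; 0% = DMSO wells and 100% = excess unlabeled arrestin peptide control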). To be noted: FITC arrestin peptide, at 10 µM, stronger effect = higher value, AP2 beta2 appendage fragment, R879A mutant.
The nature of assay [12]: cytosolic pH regulators acting via V-ATPase – S. cerevisiae, pHLuorin, HTS validation (AID 504600; in the data active = response above about 15%;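 also: plate controls were DMSO for no effect and reference compound for full effect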). To be noted: V-ATPase proton transport, at 10 µM, stronger effect = higher value.
For assay [13], the system named is anti-desmoglein-3 scFv antibody binding to human DSG3. The assay can be described thus: blockers of pathogenic pemphigus antibody–desmoglein-3 binding – biochemical, validation compound set, bead-based, flow cytometry, pilot screen (AID 588368;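 active = binding below the plate cutoff, the plate median minus 3 SD, with a reading above zero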;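 also: signal is the median channel fluorescence of bead-bound GFP antibody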). Conditions: Protein G beads, DSG3-Fc, scFv-GFP binding, at 10 µM, stronger effect = lower value.
Assay [14] can be described thus: Nile Red efflux blockade in pump-expressing yeast – validation compound set, multiplex, phenotypic, pilot screen (AID 588506;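 active = efflux inhibition above 0.42, the validation set average plus 4 SD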;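 also: Nile Red retained in cells so higher fluorescence means more efflux inhibition; 0 = negative control wells and 1 = enniatin B 25 µM full block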). To be noted: S. cerevisiae pump-expressing triplex, Nile Red efflux flow cytometry; at 10 µM; stronger effect = higher value; the pumps come from Candida albicans.
For assay [15], the target named is ATP-binding cassette sub-family B member 6 (Homo sapiens) (UniProt Q9NP58). In words: blockers of ABCB6-driven porphyrin uptake – K562-ABCB6 cells, flow cytometry, validation set, pilot screen (AID 588550).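 Also: 0% = DMSO wells and 100% = benzethonium chloride 70 µM positive control.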 Conditions: K562-ABCB6 porphyrin accumulation, 1 h, at 10 µM, stronger effect = higher value.
Sequence of ATP-binding cassette sub-family B member 6 (Homo sapiens) (Q9NP58 whole entry, looked up): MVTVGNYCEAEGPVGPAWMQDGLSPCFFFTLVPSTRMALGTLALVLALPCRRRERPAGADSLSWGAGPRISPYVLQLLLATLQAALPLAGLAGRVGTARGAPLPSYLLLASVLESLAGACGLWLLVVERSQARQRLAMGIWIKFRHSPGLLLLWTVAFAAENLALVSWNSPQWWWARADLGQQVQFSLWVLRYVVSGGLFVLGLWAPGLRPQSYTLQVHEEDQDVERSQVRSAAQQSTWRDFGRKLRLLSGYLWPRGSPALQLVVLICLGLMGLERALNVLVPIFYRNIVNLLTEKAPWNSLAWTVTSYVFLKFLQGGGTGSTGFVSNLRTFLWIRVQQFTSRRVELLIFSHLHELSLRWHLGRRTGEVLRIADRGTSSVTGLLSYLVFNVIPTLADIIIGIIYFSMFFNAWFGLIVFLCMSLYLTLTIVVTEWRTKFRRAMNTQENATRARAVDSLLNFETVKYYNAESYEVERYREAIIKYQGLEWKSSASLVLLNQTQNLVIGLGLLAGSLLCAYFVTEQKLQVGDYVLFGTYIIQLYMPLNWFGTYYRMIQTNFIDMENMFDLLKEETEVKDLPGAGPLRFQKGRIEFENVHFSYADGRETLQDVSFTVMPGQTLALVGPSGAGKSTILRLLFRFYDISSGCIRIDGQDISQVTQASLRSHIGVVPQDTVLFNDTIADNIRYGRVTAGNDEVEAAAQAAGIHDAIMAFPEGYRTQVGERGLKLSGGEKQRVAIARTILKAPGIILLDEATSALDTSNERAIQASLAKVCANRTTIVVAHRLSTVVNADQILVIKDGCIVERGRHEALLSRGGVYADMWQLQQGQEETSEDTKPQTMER
Assay [16] can be described thus: AML differentiation inducers, ER-HoxA9 marrow cells – cell-based, GFP/MAC1 double positive, flow cytometry, validation set, primary screen (AID 588685;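 active = differentiation response of at least 50%, scaled between solvent and reference control, from cells with both markers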;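 also: compound exposure lasts four days before antibody staining and flow analysis; 0% = DMSO wells and 100% = 5 µM fulvestrant positive control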). Conditions: stronger effect = higher value, normalized: vehicle 0, fulvestrant 100.

Sequence of Integrin beta-1 (Homo sapiens) + Integrin alpha-4 (Homo sapiens) (P05556 whole entry, looked up): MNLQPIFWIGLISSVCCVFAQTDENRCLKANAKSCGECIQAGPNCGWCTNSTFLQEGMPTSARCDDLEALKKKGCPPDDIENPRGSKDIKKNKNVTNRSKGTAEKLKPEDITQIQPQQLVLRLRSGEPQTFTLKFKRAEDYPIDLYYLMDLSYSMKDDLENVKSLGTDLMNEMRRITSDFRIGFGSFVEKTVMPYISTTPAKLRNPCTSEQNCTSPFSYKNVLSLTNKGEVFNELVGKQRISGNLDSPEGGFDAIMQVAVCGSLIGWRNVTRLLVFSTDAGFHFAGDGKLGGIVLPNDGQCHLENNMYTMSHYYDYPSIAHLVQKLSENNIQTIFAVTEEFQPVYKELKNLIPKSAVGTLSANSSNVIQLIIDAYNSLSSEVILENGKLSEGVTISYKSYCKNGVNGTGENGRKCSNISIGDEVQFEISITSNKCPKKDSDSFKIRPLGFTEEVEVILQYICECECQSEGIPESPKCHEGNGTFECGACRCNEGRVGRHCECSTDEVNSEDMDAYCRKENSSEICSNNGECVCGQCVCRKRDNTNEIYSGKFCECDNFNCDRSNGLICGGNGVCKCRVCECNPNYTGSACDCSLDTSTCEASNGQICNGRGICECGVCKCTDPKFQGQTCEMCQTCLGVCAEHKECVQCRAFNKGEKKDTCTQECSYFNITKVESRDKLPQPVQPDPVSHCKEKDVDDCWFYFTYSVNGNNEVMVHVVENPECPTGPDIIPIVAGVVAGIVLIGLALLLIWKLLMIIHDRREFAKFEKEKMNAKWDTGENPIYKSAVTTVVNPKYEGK
Sequence of Integrin beta-1 (Homo sapiens) + Integrin alpha-4 (Homo sapiens) (P13612 whole entry, looked up): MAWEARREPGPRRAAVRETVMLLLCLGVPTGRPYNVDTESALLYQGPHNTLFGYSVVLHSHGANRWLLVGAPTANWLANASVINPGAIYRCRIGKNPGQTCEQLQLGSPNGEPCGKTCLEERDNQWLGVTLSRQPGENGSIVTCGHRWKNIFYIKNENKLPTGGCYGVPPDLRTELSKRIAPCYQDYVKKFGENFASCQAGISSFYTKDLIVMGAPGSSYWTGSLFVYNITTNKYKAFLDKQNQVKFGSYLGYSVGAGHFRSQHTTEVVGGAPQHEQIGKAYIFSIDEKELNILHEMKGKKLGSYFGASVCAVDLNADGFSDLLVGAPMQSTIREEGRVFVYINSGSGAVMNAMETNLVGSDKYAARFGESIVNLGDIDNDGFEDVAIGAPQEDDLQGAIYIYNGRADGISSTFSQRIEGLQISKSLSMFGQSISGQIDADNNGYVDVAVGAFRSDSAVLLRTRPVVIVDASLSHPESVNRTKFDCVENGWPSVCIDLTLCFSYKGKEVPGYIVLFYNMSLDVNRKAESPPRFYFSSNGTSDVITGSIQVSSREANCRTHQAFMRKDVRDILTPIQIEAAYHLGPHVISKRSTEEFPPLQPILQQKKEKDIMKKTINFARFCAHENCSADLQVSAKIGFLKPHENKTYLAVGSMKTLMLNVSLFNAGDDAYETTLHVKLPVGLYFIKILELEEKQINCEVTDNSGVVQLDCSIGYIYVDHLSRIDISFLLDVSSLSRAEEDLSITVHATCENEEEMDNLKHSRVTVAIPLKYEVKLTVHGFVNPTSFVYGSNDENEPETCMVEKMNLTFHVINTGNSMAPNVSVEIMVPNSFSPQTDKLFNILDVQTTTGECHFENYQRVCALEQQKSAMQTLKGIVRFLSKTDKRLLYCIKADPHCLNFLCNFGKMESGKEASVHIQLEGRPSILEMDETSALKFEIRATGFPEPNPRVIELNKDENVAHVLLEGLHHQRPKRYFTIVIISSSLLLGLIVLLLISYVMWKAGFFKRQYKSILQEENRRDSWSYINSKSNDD
Sequence of Beta-2 adrenergic receptor (Homo sapiens) (P07550 whole entry, looked up): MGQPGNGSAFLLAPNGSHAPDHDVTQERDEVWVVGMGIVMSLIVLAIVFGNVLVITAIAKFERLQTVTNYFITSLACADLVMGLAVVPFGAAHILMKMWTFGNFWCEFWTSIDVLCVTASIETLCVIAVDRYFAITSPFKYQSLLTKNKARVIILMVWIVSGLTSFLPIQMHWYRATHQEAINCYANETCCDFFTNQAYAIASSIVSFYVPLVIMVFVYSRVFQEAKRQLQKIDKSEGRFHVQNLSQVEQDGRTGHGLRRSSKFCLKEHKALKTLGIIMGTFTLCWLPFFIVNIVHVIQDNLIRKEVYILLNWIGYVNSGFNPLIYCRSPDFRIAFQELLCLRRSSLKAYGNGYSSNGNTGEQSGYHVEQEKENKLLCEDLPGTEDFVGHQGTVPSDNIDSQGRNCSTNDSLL
Sequence of AP-2 complex subunit beta (Homo sapiens) (P63010 whole entry, looked up, the tested form may be a part, one chain of several): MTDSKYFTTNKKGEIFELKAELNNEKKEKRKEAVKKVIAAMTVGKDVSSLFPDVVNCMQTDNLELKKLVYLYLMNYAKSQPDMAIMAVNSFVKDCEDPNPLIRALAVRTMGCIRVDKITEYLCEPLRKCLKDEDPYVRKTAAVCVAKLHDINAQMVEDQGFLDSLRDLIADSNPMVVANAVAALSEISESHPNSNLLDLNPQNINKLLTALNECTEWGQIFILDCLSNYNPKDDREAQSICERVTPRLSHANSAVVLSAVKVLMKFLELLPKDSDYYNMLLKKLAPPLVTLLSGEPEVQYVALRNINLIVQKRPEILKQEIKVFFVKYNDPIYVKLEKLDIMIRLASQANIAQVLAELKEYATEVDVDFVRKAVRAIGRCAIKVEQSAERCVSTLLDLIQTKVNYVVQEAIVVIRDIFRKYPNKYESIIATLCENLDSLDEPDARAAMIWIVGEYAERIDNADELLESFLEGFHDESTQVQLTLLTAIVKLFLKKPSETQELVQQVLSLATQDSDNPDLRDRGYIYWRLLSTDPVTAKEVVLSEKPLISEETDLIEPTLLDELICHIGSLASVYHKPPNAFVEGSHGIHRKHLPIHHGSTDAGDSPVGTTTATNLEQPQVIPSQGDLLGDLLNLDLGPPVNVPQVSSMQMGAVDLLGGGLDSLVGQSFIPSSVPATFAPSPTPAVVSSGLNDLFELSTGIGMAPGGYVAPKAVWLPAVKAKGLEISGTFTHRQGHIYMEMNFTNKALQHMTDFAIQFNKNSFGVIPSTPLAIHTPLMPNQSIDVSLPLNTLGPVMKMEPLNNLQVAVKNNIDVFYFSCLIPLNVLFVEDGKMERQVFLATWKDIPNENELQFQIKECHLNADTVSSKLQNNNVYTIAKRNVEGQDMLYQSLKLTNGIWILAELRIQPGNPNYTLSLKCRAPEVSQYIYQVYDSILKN

A word on the inhibition: it is the relative decrease from the control value, in per cent. In the case of `Cc1c(NC(=O)c2cccs2)cccc1[N+](=O)[O-]`, the percent of DMSO control GFP in assay [1] was 102% (inactive). Further, the GFP response vs DMSO in [2] is 103% (inactive); in [4], 107% (inactive). Also, the percent response of DMSO control in assay [3] was 102% (inactive). Further, in assay [5], the GFP response, % of DMSO was 99.1% (inactive). Moreover, the double positive events in assay [6] was found to be 67.8%. The vesicle binding response in assay [6] is 342% (inactive). The inhibition is 2.93% (inactive) in assay [7], -17.9% (inactive) in assay [11] and 1% (inactive) in assay [15]. Further, the superoxide response (% of plate) in [8] was 95.5% (inactive). Besides, in assay [9], the aptamer binding inhibition is -4% (inactive). Further, the response in [10] is 3.73% (inactive); in assay [12], -1.2% (inactive). In addition, the binding (% of control) in assay [13] is 104% (inactive). For the same molecule, the efflux inhibition (fraction of control) in assay [14] is -0.01 (inactive). Also, in assay [16], the differentiation response is 18.8% (inactive).
As to `Cc1cccc2c(=O)n3c(nc12)CCCCC3`, the percent of DMSO control GFP in assay [1] was 99.3% (inactive). Also, the GFP response vs DMSO in assay [2] is 101% (inactive); in [4] it was 119% (inactive). Besides, in [3], the percent response of DMSO control was 97.6% (inactive). For the same molecule, the GFP response, % of DMSO in assay [5] was 104% (inactive). The double positive events in assay [6] amounted to 57%. Also, the vesicle binding response in assay [6] was 172% (inactive). Besides, the inhibition in [7] is -14.5% (inactive); in assay [11], -3.62% (inactive); in assay [15], 2% (inactive). In assay [8], the superoxide response (% of plate) was 105% (inactive). Besides, the aptamer binding inhibition in assay [9] was -3% (inactive). Moreover, the response is -4.11% (inactive) in assay [10] and 0.7% (inactive) in [12]. Moreover, in [13], the binding (% of control) was 105% (inactive). For the same molecule, the efflux inhibition (fraction of control) in assay [14] was -0.41 (inactive). Also, the differentiation response in [16] was 36.4% (inactive).
For the molecule `Cc1nc(-c2coc3c(CN(C)C)c(O)ccc3c2=O)cs1`, in assay [1], the percent of DMSO control GFP was 92.6% (inactive). For the same molecule, the GFP response vs DMSO in assay [2] is 131% (inactive); in assay [4], 85.8% (inactive). Further, the percent response of DMSO control in assay [3] was 104% (inactive). In addition, the GFP response, % of DMSO in [5] was 88% (inactive). The same molecule displayed a double positive events in assay [6] of 61.6%. The vesicle binding response in [6] was 143% (inactive). Besides, the inhibition in assay [7] was -26.5% (inactive); in assay [11], 2.27% (inactive); in [15], 11% (inactive). In addition, in assay [8], the superoxide response (% of plate) was 98.6% (inactive). The aptamer binding inhibition in [9] was 6% (inactive). Moreover, the response in assay [10] is 4.53% (inactive); in assay [12], -0.21% (inactive). For the same molecule, the binding (% of control) in [13] is 105% (inactive). Also, the efflux inhibition (fraction of control) in assay [14] was -0.46 (inactive). Moreover, in [16], the differentiation response is -1.64% (inactive).
As to `COc1cc(C(=O)NCCCCCC(=O)O)cc(OC)c1OC`, the percent of DMSO control GFP in assay [1] is 104% (inactive). The GFP response vs DMSO is 105% (inactive) in assay [2] and 103% (inactive) in assay [4]. Moreover, in assay [3], the percent response of DMSO control is 102% (inactive). Also, the GFP response, % of DMSO in [5] is 108% (inactive). In [6], this molecule displayed a double positive events of 65.5%. Besides, the vesicle binding response in assay [6] is 199% (inactive). Moreover, the values for the inhibition in assay [7], in assay [11] and in assay [15] were 5.61% (inactive), -5.4% (inactive) and 1% (inactive), respectively. Also, the superoxide response (% of plate) in assay [8] was 100% (inactive). The aptamer binding inhibition in assay [9] was 2% (inactive). Besides, the figures for the response in assay [10] and in assay [12] were 11.2% (inactive) and 1.93% (inactive), respectively. The binding (% of control) in assay [13] is 101% (inactive). The efflux inhibition (fraction of control) in assay [14] is -0.23 (inactive). Also, the differentiation response in assay [16] was -19.2% (inactive).
`Cc1ccc2nc(C)c3c(c2c1)OC(C(C)(Cl)Br)C3` (stereo not given): the percent of DMSO control GFP in assay [1] is 102% (inactive). The results for the GFP response vs DMSO in assay [2] and in assay [4] were 102% (inactive) and 105% (inactive), respectively. In addition, in [3], the percent response of DMSO control was 111% (inactive). Besides, in assay [5], the GFP response, % of DMSO was 105% (inactive). The same molecule displayed a double positive events in [6] of 73%. For the same molecule, in [6], the vesicle binding response was 278% (inactive). Moreover, the inhibition in assay [7] is 6.4% (inactive); in assay [11], -1.65% (inactive); in [15], 1% (inactive). For the same molecule, in assay [8], the superoxide response (% of plate) was 94.8% (inactive). Moreover, in assay [9], the aptamer binding inhibition is 5% (inactive). The response is 23.5% (inactive) in assay [10] and 6.53% (inactive) in assay [12]. Besides, the binding (% of control) in assay [13] was 98.4% (inactive). Besides, in [14], the efflux inhibition (fraction of control) is 0.08 (inactive). The differentiation response in assay [16] is 15.2% (inactive).
